PubChem BioAssay (Tox21)
Results filed as inconclusive are left out. Activity calls are given as the source filed them. Calls come from the whole dose curve; as a rule, active = well fitted cell-killing curve with a large enough effect in the repeat runs; inconclusive = weak or mixed curves, or effect the other way; inactive = flat fitted curve, though single readings scatter.

assay: qHTS assay to identify small molecule antagonists of the retinoid acid receptor (RAR) signaling pathway - cell viability counter screen (AID 1159551); details: C3RL4 cells viability, ATP luminescence (CellTiter-Glo), 6 h; series mostly up to 92.4 µM; note: nearly all actives have a fitted effect of over 35% in size
Excerpt: U.S. Tox21 Program National Center for Advancing Translational Sciences [NCATS] NIH Chemical Genomics Center [NCGC] U.S. Environmental Protection Agency [EPA] National Institutes of Environmental Health Sciences [NIEHS] National Toxicology Program [NTP] U.S. Food and Drug Administration [FDA] Tox21 Assay Overview: All-trans Retinoic acid (atRA) is the potent natural metabolite of retinol and plays an important role in normal embryonic development and maintenance of cellular phenotype in adult animals. atRA is the activating ligand for the retinoic acid receptors (RARs) which form heterodimers with retinoid X receptors (RXRs) on the retinoic acid response element (RARE). Through activation of the RAR/RXRs nuclear receptors, atRA regulates the transcription of a large number of protein-coding genes and regulatory RNAs. Intracellular levels of atRA are controlled by the retinol signaling pathway (RSP) that regulates the biosynthesis and catabolism of atRA to maintain physiological levels. Chemicals that interfere with the RSP can cause abnormal intracellular levels of atRA and therefore are potential developmental toxicants. To assess compounds for the potential adverse effect on embryonic development through interfering with retinol signaling, a cell-based RARE luciferase reporter gene assay was used. C3RL4 cell line (OARSA/CFSAN/FDA, Laurel, MD) was used to screen Tox21 10K compound library for identifying inhibitors of the RSP. Also cytotoxicity was assessed by determining the viability of cells based on the quantitation of ATP.
Tox21 Assay Protocol Summary: C3RL4 cells were seeded at 1,000/well in 4 uL of assay medium into white solid 1,536-well tissue culture plates (Greiner Bio-One North America Inc. Monroe, NC) using a Multidrop Combi (Thermo Scientific, Waltham, MA) dispenser. After incubation at 37 C and 5% CO2 for an overnight, 23 nL of compounds dissolved in DMSO, positive control or DMSO only were transferred by a Pintool station (Kalypsys, San Diego, CA). One ul of 1 uM (final concentration) of Retinol was added right after the compound addition by using a Flying Reagent Dispenser (FRD) (Aurora Discovery, San Diego, CA). After 6 hr incubation at 37 C and 5% CO2, 5 uL of CellTiter-Glo reagent (Promega Corporation, Madison, WI) was added to each assay plate using an FRD. Luminescence was quantified on a ViewLux plate reader (PerkinElmer, Waltham, MA) after 30 min incubation at room temperature.

| Structure (SMILES) | outcome |
| --- | --- |
| CC(=O)C1CCOC1=O (stereo not given) | inactive |
| CN(C)C(=O)C(c1ccccc1)c1ccccc1 | inactive |
| CNCC(O)c1ccc(O)cc1 (stereo not given) | inactive |
| Sc1ccccc1 | inactive |
| COC(=O)Nc1cccc(OC(=O)Nc2cccc(C)c2)c1 | inactive |
| COc1cc(-c2ccc(N)c(OC)c2)ccc1N | inactive |
| Cc1ccc(N)cc1 | inactive |
| CN(C)C(=O)Nc1cccc(C(F)(F)F)c1 | inactive |
| C[C@]12CC[C@H](O)CC1=CC[C@@H]1[C@@H]2CC[C@]2(C)C(=O)CC[C@@H]12 | inactive |
| C/C=C/c1ccc2c(c1)OCO2 | inactive |
| Nc1cc(Cl)cc(Cl)c1 | inactive |
| Nc1nc(N)nc(NC2CC2)n1 | inactive |
| COC(C)(C)CCCC(C)C/C=C/C(C)=C/C(=O)OC(C)C (stereo not given) | inactive |
| OCCCCO | inactive |
| Cc1cccc(N)c1C | inactive |
| CC[N+](=O)[O-] | inactive |
| Cc1cccc(C)c1NC(=O)CN1CCCC1=O | inactive |
| Oc1ccc(Cl)cc1 | inactive |
| CCOP(=S)(OCC)Oc1ccc([N+](=O)[O-])cc1 | inactive |
| CSc1nnc(C(C)(C)C)c(=O)n1N | inactive |

| Structure (SMILES) | outcome |
| --- | --- |
| O=[N+]([O-])c1ccc(Cl)c(Cl)c1 | inactive |
| O=[N+]([O-])c1ccc(Cl)cc1 | inactive |
| CCNc1nc(Cl)nc(NC(C)C)n1 | inactive |
| O=[N+]([O-])c1cc([As](=O)(O)O)ccc1O | inactive |
| COP(=S)(OC)Oc1ccc(SC)c(C)c1 | inactive |
| C=CC(=O)OCC(CC)CCCC (stereo not given) | inactive |
| Nc1ccc([As](=O)(O)O)cc1 | inactive |
| CCOC(=O)CC(SP(=O)(OC)OC)C(=O)OCC (stereo not given) | inactive |
| CCCOC(=O)c1ccccc1C(=O)OCCC | inactive |
| CC12CC1(C)C(=O)N(c1cc(Cl)cc(Cl)c1)C2=O (stereo not given) | inactive |
| COc1nc(NC(C)C)nc(NC(C)C)n1 | inactive |
| Clc1cnc(Oc2ccc(Oc3ncc(Cl)cc3Cl)cc2)c(Cl)c1 | inactive |
| CNC(=O)O/N=C(\SC)C(=O)N(C)C | inactive |
| CCOP(=S)(OCC)Oc1cc(C)nc(C(C)C)n1 | inactive |
| OC[C@@H](O)[C@H]1O[C@@H]2O[C@H](C(Cl)(Cl)Cl)O[C@@H]2[C@H]1O | inactive |
| Cc1ccc(O)c(C)c1 | inactive |
| O=C(O)C(Br)Br | inactive |
| C=CC#N | inactive |
| O=C/C=C/c1ccccc1 | inactive |
| CC(=O)/C=C/c1ccccc1 | inactive |
